Laboratory results from PubChem BioAssay (NCATS).
Results filed as inconclusive are left out. Active and inactive are the calls of the source. The call rests on the fitted dose curve; in most records, active means well fitted curve in the direction sought with a large enough effect; inconclusive means small, poorly fitted or top-dose-only effect, or another doubt; inactive means no such curve, though single readings can be large; an effect the other way counts as inactive or inconclusive.

Experiments:
[1] = Quantitative High-Throughput drug screen in 47 multiple myeloma cell lines against the NCATS MIPE library collection: SKMM1_PLB cell viability assay (AID 1919863); details: SKMM1 myeloma viability, CellTiter-Glo ATP, 48 h; viability: stronger effect = lower value; further: series mostly up to about 46 µM; nearly all actives have a fitted effect of over 35% in size
Method in brief: (§1)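 MIPE 4.0 approved/investigational drugs; 500 cells/well; 48 h 37 °C humidified 5% CO2; CTG luminescence readout; DMSO = 100%, media = 0% viability.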

[2] = Quantitative High-Throughput drug screen in 47 multiple myeloma cell lines against the NCATS MIPE library collection: XG6_PLB cell viability assay (AID 1919865); further: nearly all actives have a fitted effect of over 40% in size; further: potency means the concentration at half of the fitted maximal effect
Method in brief: as §1

[3] = Quantitative High-Throughput drug screen in 47 multiple myeloma cell lines against the NCATS MIPE library collection: XG1_PLB cell viability assay (AID 1919866); further: nearly all actives have a fitted effect of over 35% in size; further: potency means the concentration at half of the fitted maximal effect
Method in brief: as §1

[4] = Quantitative High-Throughput drug screen in 47 multiple myeloma cell lines against the NCATS MIPE library collection: VP6_DJ cell viability assay (AID 1919867); further: nearly all actives have a fitted effect of over 40% in size; further: potency means the concentration at half of the fitted maximal effect
Method in brief: as §1

[5] = Quantitative High-Throughput drug screen in 47 multiple myeloma cell lines against the NCATS MIPE library collection: UTMC2_PLB cell viability assay (AID 1919868); further: nearly all actives have a fitted effect of over 55% in size; further: potency means the concentration at half of the fitted maximal effect
Method in brief: as §1

[6] = Quantitative High-Throughput drug screen in 47 multiple myeloma cell lines against the NCATS MIPE library collection: PE2_PLB cell viability assay (AID 1919869); further: nearly all actives have a fitted effect of over 35% in size; further: potency means the concentration at half of the fitted maximal effect
Method in brief: as §1

[7] = Quantitative High-Throughput drug screen in 47 multiple myeloma cell lines against the NCATS MIPE library collection: PCM6_Riken cell viability assay (AID 1919870); further: nearly all actives have a fitted effect of over 30% in size; further: potency means the concentration at half of the fitted maximal effect
Method in brief: as §1

[8] = Quantitative High-Throughput drug screen in 47 multiple myeloma cell lines against the NCATS MIPE library collection: RPMI8226_ATCC cell viability assay (AID 1919871); further: nearly all actives have a fitted effect of over 30% in size; further: potency means the concentration at half of the fitted maximal effect
Method in brief: as §1

[9] = Quantitative High-Throughput drug screen in 47 multiple myeloma cell lines against the NCATS MIPE library collection: KMS11_JCRBsus cell viability assay (AID 1919873); further: nearly all actives have a fitted effect of over 50% in size; further: potency means the concentration at half of the fitted maximal effect
Method in brief: as §1

[10] = Quantitative High-Throughput drug screen in 47 multiple myeloma cell lines against the NCATS MIPE library collection: U266_ATCC cell viability assay (AID 1919864); further: nearly all actives have a fitted effect of over 35% in size; further: potency means the concentration at half of the fitted maximal effect
Method in brief: as §1

[11] = Quantitative High-Throughput drug screen in 47 multiple myeloma cell lines against the NCATS MIPE library collection: OPM2_DSMZ cell viability assay (AID 1919872); further: nearly all actives have a fitted effect of over 30% in size; further: potency means the concentration at half of the fitted maximal effect
Method in brief: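 CellTiter-Glo luminescence (ATP) after 48 h compound exposure, 37C/5% CO2; 500 cells/well; MIPE 4.0 approved/investigational drugs pinned in; DMSO = 100%, media only = 0% viability.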

[12] = Quantitative High-Throughput drug screen in 47 multiple myeloma cell lines against the NCATS MIPE library collection: KMS28BM_JCRB cell viability assay (AID 1919874); further: nearly all actives have a fitted effect of over 35% in size; further: potency means the concentration at half of the fitted maximal effect
Method in brief: as §1

[13] = KB-3-1 P-gp reporter qHTS against the NCATS DSHEA and TCM libraries (AID 1919975); further: 0% is about no effect
Method in brief: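 KB-3-1 parental line, 1536-well qHTS: cells seeded, ~4 h attachment, pintool compound addition, ~72 h at 37C, then CellTiter-Glo, 30 min RT, luminescence. Concentration-response format.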

[14] = qHTS Counterscreen for compound interference against the NCATS DSHEA and TCM libraries (AID 1919978); details: firefly luciferase detection reagent interference, luminescence;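 further: compounds preincubated with 1 µM D-luciferin or buffer before detection reagent; % of control where 0% means no effect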
Method in brief: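 Compounds, titrated from 19.5 nM to 39.8 uM final, were pinned onto 1 uM D-luciferin or plain 100 mM potassium phosphate. After 15 min at room temperature, luciferin detection reagent was added for 30 min before the luminescence read.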

[15] = Dual reporter qHTS for agonist of Pregnane X Receptor (hPXR) against the NCATS DSHEA and TCM libraries: Fluorescence readout (AID 1920058); further: 0% is about no effect
Method in brief: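 HepG2 hPXR-Luc, 2000 cells/well, 5 h attach; cpds ~24 h, 37 °C/5% CO2; CellTiter-Fluor 1 h; fluor. Ex/Em 405/540 nm = viability.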

CN1CCC(=C2c3ccccc3CC(=O)c3sccc32)CC1
active: Potency [2] 5.9 µM | Potency [3] 8.33 µM | Potency [4] 9.35 µM | Potency [5] 10.5 µM | Potency [6] 11.8 µM | Potency [7] 14.8 µM
inactive: viability [1] 102% | Potency [8] | Potency [9]

COc1ccc(C2CNC(=O)C2)cc1OC1CCCC1 (stereo not drawn)
active: Potency [2] 20.9 µM | Potency [4] 14.8 µM
inactive: Potency [10] | Potency [6] | Potency [8] | Potency [11] | Potency [9] | Potency [12]

CCOC(=O)C(C)(C)Oc1ccc(Cl)cc1
inactive: viability [1] 104% | Potency [10] | Potency [6] | Potency [7] | Potency [8] | Potency [11] | Potency [9] | Potency [12]

CCC1(C)CC(=O)NC1=O (stereo not drawn)
inactive: Potency [10] | Potency [2] | Potency [3] | Potency [6] | Potency [7] | Potency [8] | Potency [9] | Potency [12]

CC(=O)OCC(CCn1cnc2cnc(N)nc21)COC(C)=O
inactive: Potency [2] | Potency [3] | Potency [4] | Potency [5] | Potency [6] | Potency [7] | Potency [8] | Potency [11] | Potency [9] | Potency [12]

CCCNCC(O)COc1ccccc1C(=O)CCc1ccccc1 (stereo not drawn)
inactive: Potency [10] | Potency [2] | Potency [6] | Potency [7]

CN1CCN2c3ccccc3Cc3ccccc3C2C1 (stereo not drawn)
active: Potency [2] 10.5 µM | Potency [3] 18.7 µM | Potency [4] 3.72 µM | Potency [9] 23.5 µM | Potency [12] 23.5 µM
inactive: Potency [5]

C[C@](N)(Cc1ccc(O)c(O)c1)C(=O)O
inactive: Potency [3] | Potency [5] | Potency [7] | Potency [12]
active: Potency [10] 18.7 µM | Potency [9] 7.43 µM

CN(C)c1nc(N(C)C)nc(N(C)C)n1
inactive: Potency [3] | Potency [5] | Potency [6] | Potency [12]

Cc1ccc(-c2cc(C(F)(F)F)nn2-c2ccc(S(N)(=O)=O)cc2)cc1
inactive: Potency [6] | Potency [11]

O=C1Cc2cc(CCN3CCN(c4nsc5ccccc45)CC3)c(Cl)cc2N1
active: Potency [2] 23.5 µM | Potency [3] 23.5 µM | Potency [4] 16.6 µM | Potency [5] 20.9 µM | Potency [6] 18.7 µM | Potency [7] 18.7 µM | Potency [8] 20.9 µM | Potency [12] 23.5 µM

Nc1nnc(-c2cccc(Cl)c2Cl)c(N)n1
inactive: Potency [5] | Potency [8] | Potency [11] | Potency [9] | Potency [12]
active: Potency [2] 9.35 µM | Potency [3] 16.6 µM

Nc1c2c(nc3ccccc13)CCCC2
active: Potency [8] 1.32 µM | Potency [12] 16.6 µM
inactive: Potency [2] | Potency [3] | Potency [6] | Potency [7] | Potency [9]

CC1(C)O[C@H]2CC(=O)OC[C@]23[C@H]2CC[C@@]4(C)[C@H](c5ccoc5)OC(=O)[C@H]5O[C@]54[C@]2(C)C(=O)C[C@@H]13
inactive: Potency [2] | Potency [3] | Potency [6] | Potency [8] | Potency [9] | Potency [12]

COc1nc(C)nc(Cl)c1NC1=NCCN1
inactive: Potency [9] | Potency [12]
active: Potency [10] 20.9 µM

CN1C2CCC1CC(OC(=O)C(CO)c1ccccc1)C2 (stereo not drawn)
inactive: Potency [2] | Potency [3] | Potency [5] | Potency [6] | Potency [7] | Potency [8] | Potency [9] | Potency [12]

COc1cc2c(c(OC)c1OC)-c1ccc(OC)c(=O)cc1[C@@H](NC(C)=O)CC2
inactive: Potency [2] | Potency [3] | Potency [4] | Potency [5] | Potency [6] | Potency [7] | Potency [9]

C[C@@H]1CC(=O)NN=C1c1ccc(NN=C(C#N)C#N)cc1
active: Potency [2] 23.5 µM | Potency [3] 18.7 µM | Potency [4] 18.7 µM | Potency [6] 14.8 µM | Potency [7] 18.7 µM | Potency [8] 20.9 µM | Potency [9] 16.6 µM | Potency [12] 23.5 µM

NCCCCCC(=O)O
inactive: Potency [2] | Potency [3] | Potency [5] | Potency [6] | Potency [7] | Potency [8] | Potency [9] | Potency [12]

CN(C)CCC=C1c2ccccc2C=Cc2ccccc21
active: Potency [8] 6.62 µM | Potency [12] 3.72 µM
inactive: Potency [6] | Potency [11]

Clc1ccc2c(c1)C(N1CCNCC1)=Nc1ccccc1O2
inactive: Potency [2] | Potency [3] | Potency [11]

OCCN1CCN(CCCN2c3ccccc3Sc3ccc(C(F)(F)F)cc32)CC1
inactive: Potency [11]
active: Potency [2] 23.5 µM | Potency [3] 20.9 µM | Potency [4] 16.6 µM | Potency [6] 20.9 µM | Potency [7] 23.5 µM | Potency [8] 16.6 µM | Potency [9] 13.2 µM | Potency [12] 23.5 µM

Cn1ccc2cc3c(cc21)CCN3C(=O)Nc1cccnc1
inactive: Potency [8]
active: Potency [2] 11.8 µM | Potency [4] 14.8 µM | Potency [7] 23.5 µM

CC(C)Cc1ccc(C(C)C(=O)O)cc1 (stereo not drawn)
active: Potency [2] 6.45 µM
inactive: Potency [3] | Potency [5] | Potency [6] | Potency [8] | Potency [9]

CCOC(=O)c1ncn2c1CN(C)C(=O)c1cc(F)ccc1-2
inactive: Potency [2] | Potency [3] | Potency [6] | Potency [7] | Potency [11] | Potency [12]
active: Potency [8] 2.64 µM

Cc1ccc(C(=O)Nc2ccc(S(=O)(=O)O)c3cc(S(=O)(=O)O)cc(S(=O)(=O)O)c23)cc1NC(=O)c1cccc(NC(=O)Nc2cccc(C(=O)Nc3cc(C(=O)Nc4ccc(S(=O)(=O)O)c5cc(S(=O)(=O)O)cc(S(=O)(=O)O)c45)ccc3C)c2)c1
active: Potency [6] 5.9 µM
inactive: Potency [10] | Potency [12]

O=c1c(O)c(-c2ccc(O)c(O)c2)oc2cc(O)cc(O)c12
inactive: Potency [8] | Potency [12] | outcome [13] | max response [14] -0.891% | outcome [15]
active: Potency [2] 16.6 µM | Potency [3] 18.7 µM | Potency [4] 16.6 µM | Potency [6] 18.7 µM | Potency [7] 18.7 µM

O=c1c(-c2ccc(O)cc2)coc2cc(O)cc(O)c12
active: Potency [4] 5.9 µM | Potency [7] 7.43 µM | Potency [8] 20.9 µM
inactive: Potency [6] | Potency [12]

Cc1cnc(C(=O)NCCc2ccc(S(=O)(=O)NC(=O)NC3CCCCC3)cc2)cn1
active: Potency [3] 20.9 µM | Potency [6] 14.8 µM | Potency [7] 16.6 µM | Potency [8] 16.6 µM

O=C(c1ccc(F)cc1)C1CCN(CCn2c(=O)[nH]c3ccccc3c2=O)CC1
active: Potency [10] 4.69 µM | Potency [8] 5.26 µM
inactive: Potency [2] | Potency [5] | Potency [6]

C[C@H]1c2cccc(O)c2C(O)=C2C(=O)[C@]3(O)C(O)=C(C(N)=O)C(=O)[C@@H](N(C)C)[C@@H]3[C@@H](O)[C@@H]21
active: Potency [2] 18.7 µM | Potency [3] 18.7 µM

COc1ccccc1OCCNCC(O)COc1cccc2[nH]c3ccccc3c12 (stereo not drawn)
inactive: Potency [6]
active: Potency [3] 18.7 µM | Potency [7] 16.6 µM

CS(=O)(=O)Nc1ccc([N+](=O)[O-])cc1Oc1ccccc1
active: Potency [8] 16.6 µM
inactive: Potency [2] | Potency [3] | Potency [4] | Potency [7] | Potency [12]

Clc1ccccc1C(c1ccccc1)(c1ccccc1)n1ccnc1
active: Potency [2] 5.9 µM | Potency [4] 14.8 µM | Potency [8] 14.8 µM
inactive: Potency [10]

CC(C)NCC(O)COc1ccc(CCOCC2CC2)cc1 (stereo not drawn)
inactive: Potency [3] | Potency [5] | Potency [6] | Potency [7] | Potency [8] | Potency [11] | Potency [12]

Fc1ccc([C@@H]2CCNC[C@H]2COc2ccc3c(c2)OCO3)cc1
active: Potency [11] 18.7 µM | Potency [9] 23.5 µM | Potency [12] 20.9 µM
inactive: Potency [3] | Potency [7]

Clc1ccc2nsnc2c1NC1=NCCN1
inactive: Potency [2] | Potency [3] | Potency [4] | Potency [5] | Potency [7] | Potency [9] | Potency [12]

NCCc1cnc[nH]1
inactive: Potency [10] | Potency [3] | Potency [5] | Potency [6] | Potency [7] | Potency [9] | Potency [12]
